# Experimental data reported in ChEMBL document CHEMBL1961873, “Compounds: GSK PKIS; Assays: Nanosyn kinase panel” (2012).
# Tests used:
# [1] = molecular target: T1, Inhibitor of nuclear factor kappa-B kinase subunit epsilon (Homo sapiens) (UniProt Q14164); details: at 1 µM;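 further: reported values are averaged percent inhibition figures against human IKKε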
# T1 sequence (whole entry): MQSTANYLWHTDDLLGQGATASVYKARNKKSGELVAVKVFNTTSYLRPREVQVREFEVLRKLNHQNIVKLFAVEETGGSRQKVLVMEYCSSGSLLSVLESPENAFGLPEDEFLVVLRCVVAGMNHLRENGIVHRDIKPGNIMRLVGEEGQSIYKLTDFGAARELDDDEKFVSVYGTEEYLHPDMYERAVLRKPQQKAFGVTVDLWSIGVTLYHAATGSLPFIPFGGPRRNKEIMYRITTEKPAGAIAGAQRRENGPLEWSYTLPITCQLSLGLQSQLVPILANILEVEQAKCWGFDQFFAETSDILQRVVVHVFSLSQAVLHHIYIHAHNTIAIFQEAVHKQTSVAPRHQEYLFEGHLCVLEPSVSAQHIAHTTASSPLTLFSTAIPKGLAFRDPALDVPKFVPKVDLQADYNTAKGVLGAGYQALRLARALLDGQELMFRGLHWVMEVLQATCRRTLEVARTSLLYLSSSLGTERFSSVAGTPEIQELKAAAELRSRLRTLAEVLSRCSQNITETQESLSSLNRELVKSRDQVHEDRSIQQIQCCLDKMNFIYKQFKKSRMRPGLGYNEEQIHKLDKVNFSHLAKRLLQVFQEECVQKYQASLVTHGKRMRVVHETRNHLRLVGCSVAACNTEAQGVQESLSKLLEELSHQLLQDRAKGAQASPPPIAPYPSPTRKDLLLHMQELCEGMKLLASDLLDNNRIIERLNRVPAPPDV
# [2] = molecular target: T2, Serine/threonine-protein kinase Nek1 (Homo sapiens) (UniProt Q96PY6); details: at 0.1 µM
# T2 sequence (whole entry): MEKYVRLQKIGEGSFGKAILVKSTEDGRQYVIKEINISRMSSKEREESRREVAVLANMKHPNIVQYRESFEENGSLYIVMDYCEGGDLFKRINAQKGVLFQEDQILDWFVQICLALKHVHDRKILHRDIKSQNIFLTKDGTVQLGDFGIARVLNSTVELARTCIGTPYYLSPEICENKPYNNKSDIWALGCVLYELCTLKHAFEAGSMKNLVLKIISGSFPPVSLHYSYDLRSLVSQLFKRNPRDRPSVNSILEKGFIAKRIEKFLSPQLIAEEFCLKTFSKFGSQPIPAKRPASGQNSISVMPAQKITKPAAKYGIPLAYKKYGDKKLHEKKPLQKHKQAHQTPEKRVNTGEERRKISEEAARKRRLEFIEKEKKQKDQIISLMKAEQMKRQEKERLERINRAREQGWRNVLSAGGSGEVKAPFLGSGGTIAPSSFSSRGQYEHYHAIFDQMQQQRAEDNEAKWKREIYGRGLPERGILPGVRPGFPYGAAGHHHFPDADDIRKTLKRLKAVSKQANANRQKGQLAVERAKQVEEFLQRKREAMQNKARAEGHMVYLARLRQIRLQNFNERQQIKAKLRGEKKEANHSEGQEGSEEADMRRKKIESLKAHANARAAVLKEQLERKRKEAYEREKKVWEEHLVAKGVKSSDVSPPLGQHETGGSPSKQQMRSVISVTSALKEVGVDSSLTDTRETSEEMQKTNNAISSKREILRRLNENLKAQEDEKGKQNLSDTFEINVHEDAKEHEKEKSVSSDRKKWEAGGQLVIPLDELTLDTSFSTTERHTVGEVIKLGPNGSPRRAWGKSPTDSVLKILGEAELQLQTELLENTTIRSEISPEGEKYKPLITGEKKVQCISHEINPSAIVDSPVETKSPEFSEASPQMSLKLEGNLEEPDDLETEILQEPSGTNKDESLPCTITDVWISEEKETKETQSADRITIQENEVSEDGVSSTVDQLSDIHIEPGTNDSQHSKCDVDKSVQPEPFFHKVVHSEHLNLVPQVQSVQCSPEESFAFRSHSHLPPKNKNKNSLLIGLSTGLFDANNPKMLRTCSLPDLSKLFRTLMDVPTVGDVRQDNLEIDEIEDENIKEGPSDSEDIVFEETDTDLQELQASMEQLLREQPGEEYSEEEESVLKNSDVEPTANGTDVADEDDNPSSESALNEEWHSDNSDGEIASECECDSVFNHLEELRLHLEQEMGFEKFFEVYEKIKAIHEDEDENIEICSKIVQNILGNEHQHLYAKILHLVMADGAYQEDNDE
# [3] = molecular target: T2, Serine/threonine-protein kinase Nek1 (Homo sapiens); details: at 1 µM
# [4] = molecular target: T3, Serine/threonine-protein kinase Nek2 (Homo sapiens) (UniProt P51955); details: at 0.1 µM
# T3 sequence (whole entry): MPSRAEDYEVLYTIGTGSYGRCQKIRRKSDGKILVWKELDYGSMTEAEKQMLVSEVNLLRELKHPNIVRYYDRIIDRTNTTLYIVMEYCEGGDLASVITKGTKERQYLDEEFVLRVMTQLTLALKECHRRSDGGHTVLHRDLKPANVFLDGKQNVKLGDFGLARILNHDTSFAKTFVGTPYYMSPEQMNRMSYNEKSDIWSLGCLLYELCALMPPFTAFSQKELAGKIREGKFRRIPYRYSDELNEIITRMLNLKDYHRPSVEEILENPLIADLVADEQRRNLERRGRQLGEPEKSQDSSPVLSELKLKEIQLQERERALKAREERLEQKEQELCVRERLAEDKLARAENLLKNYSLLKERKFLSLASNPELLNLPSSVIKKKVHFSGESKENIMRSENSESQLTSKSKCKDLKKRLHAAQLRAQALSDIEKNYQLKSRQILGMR
# [5] = molecular target: T3, Serine/threonine-protein kinase Nek2 (Homo sapiens); details: at 1 µM
# [6] = molecular target: Serine/threonine-protein kinase Nek6 (Homo sapiens) (UniProt Q9HC98); details: at 0.1 µM
# [7] = molecular target: Serine/threonine-protein kinase Nek6 (Homo sapiens) (UniProt Q9HC98); details: at 1 µM
# [8] = molecular target: Serine/threonine-protein kinase Nek7 (Homo sapiens) (UniProt Q8TDX7); details: at 0.1 µM
# [9] = molecular target: Serine/threonine-protein kinase Nek7 (Homo sapiens) (UniProt Q8TDX7); details: at 1 µM
# [10] = molecular target: T4, Serine/threonine-protein kinase Nek9 (Homo sapiens) (UniProt Q8TD19); details: at 0.1 µM
# T4 sequence (whole entry): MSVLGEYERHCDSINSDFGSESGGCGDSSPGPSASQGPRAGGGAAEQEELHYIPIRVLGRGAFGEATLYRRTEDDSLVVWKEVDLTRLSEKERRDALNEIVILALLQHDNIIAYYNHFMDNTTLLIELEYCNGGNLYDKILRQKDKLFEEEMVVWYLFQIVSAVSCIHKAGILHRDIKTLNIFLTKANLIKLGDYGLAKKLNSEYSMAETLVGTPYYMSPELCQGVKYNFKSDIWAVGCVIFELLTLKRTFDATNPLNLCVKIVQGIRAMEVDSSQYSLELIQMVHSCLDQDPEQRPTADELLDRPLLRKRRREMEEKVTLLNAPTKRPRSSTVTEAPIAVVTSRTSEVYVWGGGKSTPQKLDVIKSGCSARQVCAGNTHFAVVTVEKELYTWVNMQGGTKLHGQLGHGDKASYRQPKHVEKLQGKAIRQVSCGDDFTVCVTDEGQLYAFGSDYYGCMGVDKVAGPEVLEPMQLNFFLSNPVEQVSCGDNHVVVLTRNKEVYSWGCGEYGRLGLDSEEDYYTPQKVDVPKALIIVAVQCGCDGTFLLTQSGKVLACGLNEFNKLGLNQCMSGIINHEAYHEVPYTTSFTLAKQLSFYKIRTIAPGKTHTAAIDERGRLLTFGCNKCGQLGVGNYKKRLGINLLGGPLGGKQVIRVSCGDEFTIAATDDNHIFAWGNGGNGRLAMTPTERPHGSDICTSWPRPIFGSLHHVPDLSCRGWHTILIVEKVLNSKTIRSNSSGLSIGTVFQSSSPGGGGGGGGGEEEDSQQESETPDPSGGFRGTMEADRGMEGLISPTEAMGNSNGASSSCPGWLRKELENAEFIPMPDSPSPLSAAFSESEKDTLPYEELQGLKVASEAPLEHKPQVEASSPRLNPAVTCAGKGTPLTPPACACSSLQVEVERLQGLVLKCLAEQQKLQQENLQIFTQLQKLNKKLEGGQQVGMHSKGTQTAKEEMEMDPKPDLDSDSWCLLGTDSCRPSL
# [11] = molecular target: T4, Serine/threonine-protein kinase Nek9 (Homo sapiens); details: at 1 µM
# [12] = molecular target: Serine/threonine-protein kinase PLK1 (Homo sapiens) (UniProt P53350); details: at 0.1 µM
# [13] = molecular target: Serine/threonine-protein kinase PLK1 (Homo sapiens) (UniProt P53350); details: at 1 µM
# [14] = molecular target: T5, Dual specificity protein kinase TTK (Homo sapiens) (UniProt P33981); details: at 0.1 µM
# T5 sequence (whole entry): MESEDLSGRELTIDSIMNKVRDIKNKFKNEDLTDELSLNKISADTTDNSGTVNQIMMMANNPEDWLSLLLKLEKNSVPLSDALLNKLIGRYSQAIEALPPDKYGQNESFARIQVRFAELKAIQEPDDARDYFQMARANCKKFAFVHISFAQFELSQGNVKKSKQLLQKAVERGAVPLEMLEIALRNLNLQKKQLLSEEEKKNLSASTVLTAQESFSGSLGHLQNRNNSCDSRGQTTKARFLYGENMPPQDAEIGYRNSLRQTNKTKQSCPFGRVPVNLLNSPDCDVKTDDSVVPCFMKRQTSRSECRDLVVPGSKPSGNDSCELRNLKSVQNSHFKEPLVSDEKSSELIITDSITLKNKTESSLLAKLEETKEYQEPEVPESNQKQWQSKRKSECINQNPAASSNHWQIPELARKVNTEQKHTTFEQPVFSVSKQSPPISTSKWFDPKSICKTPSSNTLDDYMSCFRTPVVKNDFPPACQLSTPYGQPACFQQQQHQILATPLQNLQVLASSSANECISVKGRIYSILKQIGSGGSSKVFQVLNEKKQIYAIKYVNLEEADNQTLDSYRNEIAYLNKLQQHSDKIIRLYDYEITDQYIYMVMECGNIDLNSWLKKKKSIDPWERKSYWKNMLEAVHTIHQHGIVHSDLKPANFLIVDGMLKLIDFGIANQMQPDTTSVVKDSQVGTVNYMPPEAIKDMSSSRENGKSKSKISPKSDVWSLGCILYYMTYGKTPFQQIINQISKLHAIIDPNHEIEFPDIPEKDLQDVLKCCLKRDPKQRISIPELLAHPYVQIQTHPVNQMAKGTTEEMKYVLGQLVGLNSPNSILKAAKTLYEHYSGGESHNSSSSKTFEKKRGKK
# [15] = tested on: T6, Receptor-type tyrosine-protein kinase FLT3 (Homo sapiens), P36888 [D835Y]; details: at 1 µM
# T6 sequence (whole entry): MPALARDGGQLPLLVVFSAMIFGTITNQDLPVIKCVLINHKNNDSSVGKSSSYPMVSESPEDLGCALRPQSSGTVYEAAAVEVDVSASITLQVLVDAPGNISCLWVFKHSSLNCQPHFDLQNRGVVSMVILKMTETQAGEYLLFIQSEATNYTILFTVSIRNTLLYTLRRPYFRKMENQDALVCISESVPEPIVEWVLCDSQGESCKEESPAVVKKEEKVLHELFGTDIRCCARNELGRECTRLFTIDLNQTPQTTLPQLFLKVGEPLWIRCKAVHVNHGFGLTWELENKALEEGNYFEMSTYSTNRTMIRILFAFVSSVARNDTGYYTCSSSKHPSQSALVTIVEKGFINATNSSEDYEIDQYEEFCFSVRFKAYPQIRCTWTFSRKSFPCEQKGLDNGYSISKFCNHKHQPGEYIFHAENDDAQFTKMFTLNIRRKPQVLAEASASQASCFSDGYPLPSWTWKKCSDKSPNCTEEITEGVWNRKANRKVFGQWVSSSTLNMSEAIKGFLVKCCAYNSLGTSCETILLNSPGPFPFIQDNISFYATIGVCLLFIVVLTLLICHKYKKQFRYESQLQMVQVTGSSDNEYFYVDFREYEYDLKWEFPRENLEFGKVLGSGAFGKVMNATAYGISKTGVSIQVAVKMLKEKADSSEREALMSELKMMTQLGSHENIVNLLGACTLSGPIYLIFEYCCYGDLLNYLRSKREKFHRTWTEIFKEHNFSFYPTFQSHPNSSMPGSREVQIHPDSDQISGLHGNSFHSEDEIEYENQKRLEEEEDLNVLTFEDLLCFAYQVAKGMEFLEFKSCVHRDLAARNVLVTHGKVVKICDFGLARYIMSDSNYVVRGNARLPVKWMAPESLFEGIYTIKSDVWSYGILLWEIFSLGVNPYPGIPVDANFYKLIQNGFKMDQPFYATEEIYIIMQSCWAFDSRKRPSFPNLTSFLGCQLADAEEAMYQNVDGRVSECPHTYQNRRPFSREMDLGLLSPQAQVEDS
# [16] = molecular target: Vascular endothelial growth factor receptor 3 (Homo sapiens) (UniProt P35916); details: at 0.1 µM
# [17] = molecular target: Vascular endothelial growth factor receptor 3 (Homo sapiens) (UniProt P35916); details: at 1 µM
# [18] = molecular target: Macrophage colony-stimulating factor 1 receptor (Homo sapiens) (UniProt P07333); details: at 0.1 µM
# [19] = molecular target: Macrophage colony-stimulating factor 1 receptor (Homo sapiens) (UniProt P07333); details: at 1 µM
# [20] = molecular target: Tyrosine-protein kinase Fyn (Homo sapiens) (UniProt P06241); details: at 0.1 µM
# Tyrosine-protein kinase Fyn (Homo sapiens), sequence (P06241 2-537 limits assumed): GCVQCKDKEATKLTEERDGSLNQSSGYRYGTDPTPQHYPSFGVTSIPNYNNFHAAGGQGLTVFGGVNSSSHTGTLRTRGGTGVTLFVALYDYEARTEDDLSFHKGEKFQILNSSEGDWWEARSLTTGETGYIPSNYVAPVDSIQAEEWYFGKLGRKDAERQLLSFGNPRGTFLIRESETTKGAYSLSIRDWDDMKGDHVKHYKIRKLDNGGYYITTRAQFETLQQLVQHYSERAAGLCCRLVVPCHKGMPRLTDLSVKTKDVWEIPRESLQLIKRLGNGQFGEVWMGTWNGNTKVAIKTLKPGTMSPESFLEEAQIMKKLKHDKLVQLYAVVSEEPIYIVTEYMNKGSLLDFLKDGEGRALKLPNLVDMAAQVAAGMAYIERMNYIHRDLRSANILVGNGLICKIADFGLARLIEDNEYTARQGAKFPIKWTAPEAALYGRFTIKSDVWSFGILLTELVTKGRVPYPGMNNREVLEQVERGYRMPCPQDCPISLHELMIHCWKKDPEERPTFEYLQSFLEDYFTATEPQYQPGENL
# Serine/threonine-protein kinase Nek7 (Homo sapiens), sequence (Q8TDX7 whole entry, looked up): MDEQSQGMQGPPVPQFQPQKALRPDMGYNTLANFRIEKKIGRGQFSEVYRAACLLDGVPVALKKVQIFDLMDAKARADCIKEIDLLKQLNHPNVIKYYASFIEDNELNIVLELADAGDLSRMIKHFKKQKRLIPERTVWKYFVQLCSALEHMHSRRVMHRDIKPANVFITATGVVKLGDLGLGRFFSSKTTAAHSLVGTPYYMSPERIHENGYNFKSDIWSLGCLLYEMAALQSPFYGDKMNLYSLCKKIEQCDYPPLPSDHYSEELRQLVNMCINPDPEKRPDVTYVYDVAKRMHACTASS
# Vascular endothelial growth factor receptor 3 (Homo sapiens), sequence (P35916 whole entry): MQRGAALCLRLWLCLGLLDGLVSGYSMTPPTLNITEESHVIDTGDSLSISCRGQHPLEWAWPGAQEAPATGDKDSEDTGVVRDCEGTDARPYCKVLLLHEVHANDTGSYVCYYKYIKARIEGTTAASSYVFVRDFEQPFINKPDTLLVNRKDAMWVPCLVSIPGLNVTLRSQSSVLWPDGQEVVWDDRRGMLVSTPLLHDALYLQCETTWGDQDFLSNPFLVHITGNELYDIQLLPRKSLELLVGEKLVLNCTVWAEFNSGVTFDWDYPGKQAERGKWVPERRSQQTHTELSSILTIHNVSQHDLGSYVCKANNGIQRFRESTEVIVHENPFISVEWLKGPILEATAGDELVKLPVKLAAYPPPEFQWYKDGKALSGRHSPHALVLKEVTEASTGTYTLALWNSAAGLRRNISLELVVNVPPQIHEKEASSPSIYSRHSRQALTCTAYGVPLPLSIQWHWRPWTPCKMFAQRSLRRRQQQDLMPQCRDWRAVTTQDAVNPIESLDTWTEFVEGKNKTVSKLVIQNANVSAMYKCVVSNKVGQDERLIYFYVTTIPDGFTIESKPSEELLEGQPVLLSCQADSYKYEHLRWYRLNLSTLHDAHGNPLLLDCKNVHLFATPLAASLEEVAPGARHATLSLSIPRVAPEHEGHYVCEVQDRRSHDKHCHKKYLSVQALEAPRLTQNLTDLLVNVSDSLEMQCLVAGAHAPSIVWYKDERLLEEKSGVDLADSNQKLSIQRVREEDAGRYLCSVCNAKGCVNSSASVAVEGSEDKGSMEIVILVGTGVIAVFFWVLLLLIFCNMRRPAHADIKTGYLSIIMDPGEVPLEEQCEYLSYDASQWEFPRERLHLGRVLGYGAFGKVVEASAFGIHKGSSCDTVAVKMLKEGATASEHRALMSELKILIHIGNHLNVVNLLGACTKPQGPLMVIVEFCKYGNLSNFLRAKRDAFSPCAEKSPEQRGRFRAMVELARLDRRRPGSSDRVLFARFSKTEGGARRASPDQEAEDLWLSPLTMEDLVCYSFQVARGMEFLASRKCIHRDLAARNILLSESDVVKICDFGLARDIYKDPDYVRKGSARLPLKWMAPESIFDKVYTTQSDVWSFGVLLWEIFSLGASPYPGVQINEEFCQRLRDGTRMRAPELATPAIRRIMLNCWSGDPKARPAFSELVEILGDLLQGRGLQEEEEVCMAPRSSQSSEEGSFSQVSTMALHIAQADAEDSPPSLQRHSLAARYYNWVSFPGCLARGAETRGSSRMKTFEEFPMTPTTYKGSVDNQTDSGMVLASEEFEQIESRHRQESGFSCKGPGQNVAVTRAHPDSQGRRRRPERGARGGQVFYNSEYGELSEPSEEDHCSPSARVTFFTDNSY
# Serine/threonine-protein kinase PLK1 (Homo sapiens), sequence (P53350 whole entry): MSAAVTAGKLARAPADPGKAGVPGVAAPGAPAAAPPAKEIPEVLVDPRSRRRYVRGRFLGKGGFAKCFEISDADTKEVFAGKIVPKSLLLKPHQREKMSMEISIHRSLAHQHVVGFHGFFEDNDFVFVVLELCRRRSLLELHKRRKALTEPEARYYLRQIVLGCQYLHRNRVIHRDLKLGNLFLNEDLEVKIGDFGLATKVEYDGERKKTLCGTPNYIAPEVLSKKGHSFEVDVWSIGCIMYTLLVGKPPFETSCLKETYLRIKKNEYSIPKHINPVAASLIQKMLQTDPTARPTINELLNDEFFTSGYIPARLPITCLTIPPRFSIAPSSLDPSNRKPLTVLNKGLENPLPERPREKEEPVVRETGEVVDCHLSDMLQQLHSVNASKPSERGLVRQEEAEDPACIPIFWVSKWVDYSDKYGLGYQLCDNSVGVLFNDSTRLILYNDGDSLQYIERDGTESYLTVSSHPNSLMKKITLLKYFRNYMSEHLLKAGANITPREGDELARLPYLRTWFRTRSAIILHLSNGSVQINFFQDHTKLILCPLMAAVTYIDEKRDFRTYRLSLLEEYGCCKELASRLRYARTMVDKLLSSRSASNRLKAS
# Serine/threonine-protein kinase Nek6 (Homo sapiens), sequence (Q9HC98 whole entry): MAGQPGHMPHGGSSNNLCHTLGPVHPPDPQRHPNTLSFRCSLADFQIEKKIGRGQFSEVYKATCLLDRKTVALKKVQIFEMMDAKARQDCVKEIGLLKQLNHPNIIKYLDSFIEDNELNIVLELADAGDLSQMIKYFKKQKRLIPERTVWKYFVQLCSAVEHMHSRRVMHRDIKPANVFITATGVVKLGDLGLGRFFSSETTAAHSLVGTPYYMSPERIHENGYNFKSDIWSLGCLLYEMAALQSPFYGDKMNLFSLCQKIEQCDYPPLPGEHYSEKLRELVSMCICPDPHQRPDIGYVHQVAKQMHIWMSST
# Macrophage colony-stimulating factor 1 receptor (Homo sapiens), sequence (P07333 whole entry): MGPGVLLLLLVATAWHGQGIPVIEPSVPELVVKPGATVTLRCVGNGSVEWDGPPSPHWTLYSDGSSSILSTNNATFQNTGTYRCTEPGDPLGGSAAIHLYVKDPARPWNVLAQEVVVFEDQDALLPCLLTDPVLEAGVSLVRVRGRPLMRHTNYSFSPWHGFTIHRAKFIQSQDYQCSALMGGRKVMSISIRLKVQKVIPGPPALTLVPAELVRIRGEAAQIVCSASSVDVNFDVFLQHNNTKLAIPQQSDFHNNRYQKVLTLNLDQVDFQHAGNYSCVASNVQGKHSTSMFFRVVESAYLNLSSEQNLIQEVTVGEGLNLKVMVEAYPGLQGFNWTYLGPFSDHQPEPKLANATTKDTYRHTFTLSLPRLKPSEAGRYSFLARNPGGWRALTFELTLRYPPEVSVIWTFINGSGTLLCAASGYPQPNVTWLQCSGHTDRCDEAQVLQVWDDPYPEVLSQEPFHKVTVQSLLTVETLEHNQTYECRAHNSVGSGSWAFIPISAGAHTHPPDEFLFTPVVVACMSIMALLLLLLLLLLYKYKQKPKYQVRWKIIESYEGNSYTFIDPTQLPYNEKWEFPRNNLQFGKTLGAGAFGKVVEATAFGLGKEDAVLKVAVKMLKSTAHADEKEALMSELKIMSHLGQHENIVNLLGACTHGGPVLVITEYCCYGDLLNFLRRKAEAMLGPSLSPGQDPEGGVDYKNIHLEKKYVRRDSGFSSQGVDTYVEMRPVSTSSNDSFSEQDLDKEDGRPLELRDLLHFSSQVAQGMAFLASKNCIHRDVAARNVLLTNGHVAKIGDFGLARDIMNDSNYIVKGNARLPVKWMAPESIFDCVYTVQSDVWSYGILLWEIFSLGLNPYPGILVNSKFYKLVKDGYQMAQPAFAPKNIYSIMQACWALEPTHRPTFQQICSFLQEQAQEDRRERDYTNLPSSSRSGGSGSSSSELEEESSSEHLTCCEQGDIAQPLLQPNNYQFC
Compound,inhibition [1],inhibition [2],inhibition [3],inhibition [4],inhibition [5],inhibition [6],inhibition [7],inhibition [8],inhibition [9],inhibition [10],inhibition [11],inhibition [12],inhibition [13],inhibition [14],inhibition [15],inhibition [16],inhibition [17],inhibition [18],inhibition [19],inhibition [20]
CCOc1ccc2c(-c3ccnc(Nc4cccc(C(F)(F)F)c4)n3)cnn2n1,12.1%,2.34%,1.31%,0.57%,1.02%,0.83%,2.66%,1.88%,0.03%,7.49%,4.9%,0.64%,1.39%,3.43%,5.75%,2.01%,3.46%,-2.9%,14.1%,1.07%
Clc1ccc(-c2nn3ncccc3c2-c2ccnc(Nc3ccccc3)n2)cc1,-3.51%,1.79%,1.38%,2.53%,1.79%,2.55%,2.29%,2.07%,1.34%,5.9%,-3.71%,-9.28%,3.17%,3.63%,-0.74%,4.99%,16.2%,4.3%,32.3%,9.12%
COC(=O)c1sc(-n2cnc3cc(OC)c(OC)cc32)cc1OCc1ccccc1C(F)(F)F,8.59%,2.43%,0.28%,4.46%,3.83%,-0.01%,-1.32%,6.92%,4.66%,6.87%,7%,3.92%,14.4%,12.7%,0.96%,8.44%,50.2%,16.2%,60.9%,15.6%
